# Pf growth 96h = Primary qHTS for delayed death inhibitors of the malarial parasite plastid, 96 hour incubation; actives 6.9% (n = 320,000); P. falciparum luciferase reporter growth, 96 h; Potency, µM (top dose mostly 28.7 µM), without a hit: at the top dose activity change, negative = inhibition, actives largely listed as inhibitors; note: potency is the fitted concentration of half-maximal effect; % is set by controls: 0 for no effect and ±100 for the full control effect
#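 Readout is luminescence from an integrated firefly luciferase in P. falciparum. Red cells, 2% hematocrit and 0.05% parasitemia final, were cultured with compound through two parasite generations (96 hours) at 37 C, 5% CO2.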
# LmPK inhibitor = qHTS Assay for Inhibitors of Leishmania Mexicana Pyruvate Kinase (LmPK); Q27686; purified LmPK, Kinase-Glo ATP luminescence, 1 h; actives 0.37% (n = 290,000); Potency, µM (doses to about 57.5 µM), for inactives: at the highest dose activity change, negative = inhibition, actives largely listed as inhibitors; note: potency is the fitted concentration of half-maximal effect; % is set by controls: 0 for no effect and ±100 for the full control effect
# Target sequence (Q27686 whole entry, looked up): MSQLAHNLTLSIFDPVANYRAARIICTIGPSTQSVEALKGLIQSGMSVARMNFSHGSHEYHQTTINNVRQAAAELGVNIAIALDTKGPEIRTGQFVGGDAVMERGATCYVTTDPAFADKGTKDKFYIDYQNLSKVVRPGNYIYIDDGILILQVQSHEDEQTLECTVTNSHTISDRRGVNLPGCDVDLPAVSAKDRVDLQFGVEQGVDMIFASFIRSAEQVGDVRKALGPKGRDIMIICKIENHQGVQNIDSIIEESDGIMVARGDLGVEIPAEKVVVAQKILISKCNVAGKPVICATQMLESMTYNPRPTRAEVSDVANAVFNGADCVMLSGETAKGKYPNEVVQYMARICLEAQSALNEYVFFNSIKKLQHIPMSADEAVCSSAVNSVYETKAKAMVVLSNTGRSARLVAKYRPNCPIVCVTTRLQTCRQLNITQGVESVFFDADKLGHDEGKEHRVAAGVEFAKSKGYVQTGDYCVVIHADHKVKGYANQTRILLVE
#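 qHTS format; LmPK 0.1 nM; substrates PEP 0.5 mM and ADP 0.1 mM. One-hour room-temperature incubation, then coupled luciferase luminescence; 0.5 nM enzyme wells mark activation.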
# CHX counter = Cycloheximide Counterscreen for Small Molecule Inhibitors of Shiga Toxin | actives 12% (n = 300,000) | max response, % | cell reporter, cycloheximide protein synthesis inhibition counterscreen | AID 2314, 2010; in the data active = max response mostly above about 13%, no sharp cut-off; inactive = mostly below about 14%; note: read at 38.3 µM for the half of the compounds with a filed dose; 0% is about no effect
# Pf growth 48h = Primary qHTS for delayed death inhibitors of the malarial parasite plastid, 48 hour incubation; P. falciparum luciferase growth in erythrocytes, 48 h; Potency, µM (titrated, usually from 28.7 µM), for the others: at the top dose activity change, negative = inhibition, hits mostly inhibitors; actives 5.9% (n = 310,000); AID 504832, 2011; note: potency is the fitted concentration of half-maximal effect; % is set by controls: 0 for no effect and ±100 for the full control effect
#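 Parasite viability was followed by luminescence of a genomically integrated firefly luciferase. Cultures held 0.1% parasitemia at 2% hematocrit (final), incubated under 5% CO2 at 37 C.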
# Shiga toxin inh = A qHTS for Small Molecule Inhibitors of Shiga Toxin. inhibition, % at 38.7 µM. Vero cells, Shiga toxin protein synthesis inhibition reporter. actives 9.2% (n = 290,000); in the data active = inhibition mostly above about 28%, no sharp cut-off; inactive = mostly below about 43%; note: 0% is about no effect
# Numbers without * were called inactive; ? = inconclusive; . = no result given; [ ] = dose if it differs, or a comment. Only some compounds are listed: those with a hit (about 22% of all), similar ones and a draw of the others. Unless noted, calls come from the whole dose curve; as a rule, active = well fitted inhibition curve with a large enough effect; inconclusive = small, poorly fitted or top-dose-only effect, or another doubt; inactive = no such curve, though single readings can be large or run the other way.
SMILES,Pf growth 96h,LmPK inhibitor,CHX counter,Pf growth 48h,Shiga toxin inh
N/C(=N/O)c1nc(N2CCCC2)nc(N(c2ccccc2)c2ccccc2)n1,?,-2%,-2,?,-10
O=[N+]([O-])c1cc(Cl)ccc1-c1nc(-c2ccccc2)no1,-4%,-8%,58*,245%,62*
CCC(=O)N1CCN(c2nc3ccccc3s2)CC1,66%,-6%,23*,.,36
COc1ccc(NC(=O)C2C3CC/C=C\CCC32)cc1 (configuration not stated),48%,4%,24*,26%,57*
O=C(NC1CCCCC1)C1COc2ccccc2O1 (configuration not stated),29%,.,.,-7%,.
CN(C)CCSc1nnc(-c2ccccc2)o1,?,2%,39*,84%,57*
Nc1ccc(-c2cc(-c3cccc(N)c3)nc(-c3ccccc3)n2)cc1,2.1µM*,4%,-5,13µM*,-17
CCOC(=O)c1cnc(Nc2ccccc2)nc1C(F)(F)F,62%,5%,36*,41%,92*
COc1ccc(CCNC(=O)Nc2ccc([N+](=O)[O-])cc2)cc1OC,7%,-1%,-1,5%[5.75 µM],-2
COc1ccc(C(C#N)=C2C=CC(=NO)C=C2)cc1,?,-4%,18*,?,-3
COc1ccc(NC(=S)Nc2cccnc2)c(OC)c1,15µM*,-1%,-3,14%,-9
CC(CC(=O)NCc1ccc(Cl)cc1)S(=O)(=O)c1ccc2c(c1)NC(=O)CO2 (configuration not stated),?,0%,-3,18%,-2
CCO[C@H]1OC(C(=O)O)=C[C@@H](c2ccc3c(c2)OCO3)[C@@H]1CCCO,26%,4%,-2,0%,-5
COc1cc(C=C2C(=O)c3ccccc3C2=O)ccc1O,5%,?,28*,33%,78*
Cc1ccc(-n2c(C)cc(C(=O)CN3CCCCC3)c2C)cc1,?,-3%,40*,?,87*
COc1ccc(N2C3=[N+](CC2(C)O)c2ccccc2CC3)cc1 (configuration not stated),.,4%,22*,15%,12
C[C@@H]1CN(C(=O)c2ccc(OC3CCN(S(=O)(=O)N(C)C)CC3)cc2)C[C@H](C)O1,?,-2%,10,-11%,-2
Cc1c(N2C(=O)/C(=C\c3ccc(N(C)C)cc3)N(C)C2=S)c(=O)n(-c2ccccc2)n1C,-23%,-9%,0,2%,4
Nn1c(-c2cccs2)nc2sc3c(c2c1=O)CCCC3,270%,-16%,35*,240%,108*
CCCc1cc(NCCCO)n2c(nc3ccccc32)c1C#N,3.3µM*,-6%,1,?,-3
COc1ccc(-c2nc(CS(=O)(=O)CC(=O)NCc3ccc(F)cc3)c(C)o2)cc1,7%,10%,-1,14%,-5
CC(=O)Nc1ccc(OCC(=O)N(CC(C)C)C2CCS(=O)(=O)C2)cc1 (configuration not stated),-37%[5.75 µM],-3%,5,-14%,-7
CC(=O)c1ccc(NC(=O)NNS(=O)(=O)c2ccc([N+](=O)[O-])cc2)cc1,-13%,-5%,21,20%,-9
Cc1ccc(C)c(N2N=C(C(=O)Nc3ccc(N4CCOCC4)cc3)CCC2=O)c1,66%,.,.,?,.
CC(C)NC(=O)c1nc2ccccc2s1,2%,-6%,24*,48%,30*
SMILES,Pf growth 96h,LmPK inhibitor,CHX counter,Pf growth 48h,Shiga toxin inh
CS(=O)(=O)c1ccccc1-c1nc(-c2ccc([N+](=O)[O-])cc2)no1,15%,1%,5,?,14
COc1ccc(OC)c(Nc2ncnc3ccccc23)c1,6%,-5%,9,20%,-11
CCOC(=O)N/N=C(\C)c1ccccc1OC(F)F,9.3µM*,5%,4,?,-9
CCc1ccc(NC(=O)Cn2c3[n+](c4c(F)c(F)ccc42)CCCCC3)cc1,?,-4%,5,3.7µM*,13
COc1ccc(S(=O)(=O)N2CCc3cc(OC)c(OC)cc3C2)cc1,-6%,-2%,0,0.83µM*,-6
Cc1ccccc1NC(=O)N1CCCC(c2nc(-c3ccc(F)cc3)no2)C1 (configuration not stated),.,2%,24*,31%,110*
Cc1c(C(=O)NC(=S)N(Cc2ccccc2)c2ccccn2)cccc1[N+](=O)[O-],20%,.,.,30%,.
